Shown are actives, neighbours in structure and some others; about 2.4% of the full set was active somewhere.
SmPrx2 inh: inhibitors of Schistosoma mansoni peroxiredoxin 2. S. mansoni Prx2 activity coupled to TGR/GSH (TGR is thioredoxin glutathione reductase), NADPH fluorescence loss, qHTS. Potency, µM. actives 0.07% (n = 65,000). AID 448
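Activity is read as the drop in NADPH fluorescence (365/450 nm), recorded every 30 sec for 8 min after H2O2 addition. Prx2 is coupled to TGR-driven NADPH oxidation through glutathione, in phosphate buffer pH 7.4.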
LT uptake inh: anthrax lethal toxin internalization inhibition; AID 912; Cells, anthrax lethal toxin internalization, FRET ratio (460/530); Potency, µM (titrated, usually from 40 µM), for inactives: at the highest dose activity change, negative = inhibition, hits mostly inhibitors; actives 0.67% (n = 70,000); note: % is set by controls: 0 for no effect and ±100 for the full control effect; nearly all actives have a fitted effect of over 50% in size
AmpC inh det: AmpC beta-lactamase inhibition, detergent assay; P00811; AID 584; actives 0.09% (n = 71,000); purified AmpC, nitrocefin hydrolysis with detergent; Potency, µM (highest dose often 28.7 µM), without a hit: top-dose activity change, negative = inhibition; active = well fitted curve in the direction sought with a large enough effect; inconclusive = small, poorly fitted or top-dose-only effect; note: % is set by controls: 0 for no effect and ±100 for the full control effect
Target sequence (P00811 whole entry, looked up): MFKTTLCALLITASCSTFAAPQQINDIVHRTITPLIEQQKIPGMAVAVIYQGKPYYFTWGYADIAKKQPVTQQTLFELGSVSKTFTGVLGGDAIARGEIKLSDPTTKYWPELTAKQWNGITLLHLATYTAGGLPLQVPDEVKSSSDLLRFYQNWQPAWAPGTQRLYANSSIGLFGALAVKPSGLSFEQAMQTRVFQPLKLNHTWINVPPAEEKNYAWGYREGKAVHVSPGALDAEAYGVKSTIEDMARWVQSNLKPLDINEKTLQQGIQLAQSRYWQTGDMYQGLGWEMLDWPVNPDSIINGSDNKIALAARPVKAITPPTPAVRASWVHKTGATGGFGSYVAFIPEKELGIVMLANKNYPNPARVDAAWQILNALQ
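E. coli AmpC (5.3 nM) in 20 mM phosphate pH 7.0 with 0.01% Triton X-100, preincubated 15 min RT with compound; nitrocefin (2 uL of 800 uM stock) hydrolysis followed by 480 nm absorbance every 20 s over 4 min.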
AmpC nodet inh: AmpC beta-lactamase inhibition, detergent-free assay | AmpC nitrocefin hydrolysis, absorbance 480 nm, no detergent | Potency, µM (doses to about 28.7 µM), inactives show at the highest dose activity change, negative = inhibition | actives 1.8% (n = 71,000) | AID 585; note: % of control where 0% means no effect
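AmpC in 20 mM phosphate buffer pH 7.0 was preincubated 15 min at room temperature with compounds. Nitrocefin (800 uM stock) was then added and hydrolysis followed at 480 nm every 20 s for 4 min.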
An asterisk follows results filed as active; u = inconclusive; x = no result shown; ! = repeats disagree; [ ] = another dose, or the depositor's remark. Unless noted, calls come from the whole dose curve. Potency is the fitted concentration of half-maximal effect.

SMILES	SmPrx2 inh	LT uptake inh	AmpC inh det	AmpC nodet inh
O=C(O)/C=C\c1c2ccc(=O)c(O)c-2oc2c(O)c(O)ccc12	>57	u	2µM*	1.6µM*
CCn1c(SCC(=O)c2cc(OC)ccc2OC)nnc1-c1ccncc1	>57	x	-4%	31%
CC(=O)c1cccc(NC2c3ccccc3C(=O)N2Cc2ccc3c(c2)OCO3)c1 (centres undefined)	>57	-18%	13%	4µM*[single pt active]
COCC(=O)N1CCC2(CCCN(C(=O)Nc3cccc(F)c3)C2)CC1	>57	-10%	1%	11%
COc1cc2c(cc1OC)[C@@H]1CC(=O)[C@@H](CC(C)C)CN1CC2	x	-13%	x	x
O=C1c2c(O)cc(O)cc2O[C@@H](c2ccc(O)c(O)c2)[C@H]1O	>57	2%	18%	-13%
Oc1cc(Cl)c(Cl)c(Cl)c1	x	13µM*	10%	-17%
O=C(Cn1c(=O)oc2cc(S(=O)(=O)N3CCCC3)ccc21)Nc1ccc(C(F)(F)F)cc1	>57	-17%	19%	10µM*[single pt active]
Cc1n[nH]c(C)c1S(=O)(=O)N(CC(=O)Nc1ccc2c(c1)OCCO2)c1ccc(C(C)C)cc1	>57	16µM*	2%	31%
Cc1cc(=O)oc2cc(O)c(CN(C)CC(=O)O)cc12	>57	-6%[8 µM]	-2%[5.75 µM]	-4%[5.75 µM]
COc1cc2c(=O)n(-c3ccc(C)cc3)c(=O)n(CC(=O)c3ccc4c(c3)OCO4)c2cc1OC	>57	5%	-4%	119%
CN(C)CC(C(=O)c1ccccc1)c1ccccc1 (centres undefined)	>57	10µM*	-3%	-19%
COc1cc(C(=O)OCC(=O)Nc2cc(C)on2)ccc1OCc1ccccc1Cl	>57	2%	-2%	13µM*
CC1CCCCN1CCn1cnc2c([nH]c3ccccc32)c1=O (centres undefined)	>57	1%	13%	4µM*[single pt active]
Cc1cc(C)n(CCc2nc(-c3cc4ccccc4o3)cs2)n1	>57	25µM*	-3%	101%
COc1cccc(Nc2ncc3nc(CCc4ccccc4)c(=O)n(C4CC4)c3n2)c1	>57	u	0%	16%
CCOC(=O)C1[C@H]2C(=O)N(C(C)c3ccc(OC)cc3)C[C@]23C=C[C@H]1O3 (some centres undefined)	>57	u	-2%	-11%
CCN(CC)S(=O)(=O)c1ccc(NC(=O)Cn2c(=O)sc3ccccc32)cc1	>57	-21%	1%	u
CC(C)Cc1cc(C(=O)Nc2sc3c(c2C#N)CCCC3)no1	>57	7.9µM*	12%	4µM*[single pt active]
CC[C@@]12CCCN3CC[C@@]4(c5ccc(OC)c(O)c5N(C(C)=O)[C@H]4CC1)[C@H]32	>57	7%	-2%	10%
Cc1cc(NC(=O)c2cc(CC(C)C)on2)no1	>57	-17%	12%	4µM*[single pt active]
COC(=O)c1sc2nc(-c3ccco3)ccc2c1N	>57	3%	-4%	-10%
O=c1[nH]c2cc3c(cc2cc1C(c1nnnn1Cc1ccccc1)N1CCCc2ccccc21)OCO3 (centres undefined)	>57	-10%	8%	3.2µM*
COc1ccc(C2CC(c3cccc(OC)c3)n3nc(N)nc3N2)cc1 (centres undefined)	>57	-5%	9%	4µM*[single pt active]
CCC(C)NC(=O)CCS(=O)(=O)c1ccc2c(c1)n(C)c(=O)c(=O)n2C (centres undefined)	>57	-8%	13%	4µM*[single pt active]
SMILES	SmPrx2 inh	LT uptake inh	AmpC inh det	AmpC nodet inh
Cc1c(C(=O)NCc2ccc3c(c2)OCO3)oc2ccc(S(=O)(=O)N3CCC(C)CC3)cc12	>57	-14%	-5%	4%
O=C(Nc1nc(-c2ccc(S(=O)(=O)N3CCCC3)cc2)cs1)c1cccs1	>57	-26%	-1%	-12%
CC(C)CN1CC[C@@]2(CCCN(C(=O)c3cccc(F)c3)C2)C1	>57	u	-2%	14%
COc1cccc(C2CC(c3ccccc3)Nc3nc(N)nn32)c1 (centres undefined)	>57	4%	9%	4µM*[single pt active]
COc1ccccc1N1CSC2=C(C#N)C(c3ccc(SC)cc3)CC(=O)N2C1 (centres undefined)	>57	u	11%	2.5µM*
C[C@@H](Cc1ccc2c(c1)OC(C(=O)O)(C(=O)O)O2)NC[C@H](O)c1cccc(Cl)c1	>57	-2%	-5%	-4%
CC1CCN(S(=O)(=O)c2ccc3c(c2)oc(=O)n3CC(=O)N2c3ccccc3CC2C)CC1 (centres undefined)	>57	u	3%	17%
CCN(CC)C(=O)C1CCCc2c1[nH]c1ccc(Cl)cc21 (centres undefined)	x	-17%	15%	4µM*[single pt active]
O=C(Cn1c(=O)sc2ccccc21)Nc1ccc(S(=O)(=O)N2CCCCC2)cc1	>57	-2%	-4%	6.3µM*
Cc1cccc(CNc2nc(-c3ccc(C(=O)N(C)C)cc3)nc3ccccc23)c1	>57	-23%	0%	117%
Brc1ccc(-c2nnc3sc(CNCc4ccc5c(c4)OCO5)cn23)cc1	>57	-10%	8%	4µM*[single pt active]
COc1ccc(-c2cc(=O)c3c(O)cc(O)cc3o2)cc1	>57	-5%[3.58 µM]	-5%[12.8 µM]	-20%[12.8 µM]
Brc1ccc(-c2nnc3sc(CNC4CCCC4)cn23)cc1	>57	-11%	10%	4µM*[single pt active]
CC(C)[C@H]1C(=O)N2CCC[C@@H]2[C@]2(O)O[C@@](NC(=O)[C@H]3C=C4c5cccc6[nH]cc(c56)C[C@H]4N(C)C3)(C(C)C)C(=O)N12	>57	u	2%	105%
COc1cc(NC(=O)c2cc(CC(C)C)on2)c(OC)cc1Cl	>57	u	10%	4µM*[single pt active]
O=C1c2cc([N+](=O)[O-])ccc2-c2ccc3c4ccc5c6c(ccc(c7ccc1c2c73)c64)C(=O)c1cc([N+](=O)[O-])ccc1-5	>57	-2%[8 µM]	-11%[5.75 µM]	2.5µM*
N[C@H](Cn1ccc(=O)[nH]c1=O)C(=O)O	>57	-4%	-4%	7%
CCN(CC)CCNC(=O)c1cn(CC)c2ccc(S(=O)(=O)N(C)C)cc2c1=O	>57	-5%	13%	3.2µM*[single pt active]
CCCCSc1nc2c(cc1C#N)CCC2	>57	-13%	-4%	-6%
COc1ccc(C(=O)N2CCC3(CCCN(Cc4cc(C(F)(F)F)cc(C(F)(F)F)c4)C3)CC2)cc1	>57	10%	-2%	-2%
CNc1ccc2oc(C[C@@H]3O[C@@]4(CC[C@H]3C)O[C@@H]([C@@H](C)C(=O)c3ccc[nH]3)[C@@H](C)C[C@H]4C)nc2c1C(=O)O	>57	u	-11%	6%
CCN(C(=O)c1cnc(N2CCN(c3ncccn3)CC2)c2ccccc12)c1cccc(Cl)c1	>57	16µM*	-4%	95%
CN(CC(=O)Nc1ccc(Cl)cc1)S(=O)(=O)c1cccc2cccnc12	>57	7.9µM*	9%	-13%
O=S(=O)(c1ccc2c(c1)OCCO2)N1CCC(c2nc3ccc(Cl)cc3[nH]2)CC1	>57	13µM*	0%	-24%
Cn1c(=O)oc2cc(S(=O)(=O)N3CCCC(C(=O)NCc4ccc5c(c4)OCO5)C3)ccc21 (centres undefined)	>57	24%	11%	4µM*[single pt active]
SMILES	SmPrx2 inh	LT uptake inh	AmpC inh det	AmpC nodet inh
Cc1cc(C)n(-c2ccc(C(=O)OCC(=O)c3ccc(Br)s3)cc2)n1	>57	-9%	2%	13µM*[single pt active]
COC[C@@H]1OC(=O)c2coc3c2[C@]1(C)C1=C(C3=O)[C@H]2CCC(=O)[C@]2(C)C[C@@H]1OC(C)=O	>57	u	0%	-9%
CC[C@@H]1CN2CCc3cc(OC)c(OC)cc3[C@H]2C[C@@H]1C[C@@H]1NCCc2cc(OC)c(OC)cc21	>57	x	x	x
CCn1cc(C(=O)O)c(=O)c2cc(S(=O)(=O)N(C)C)ccc21	>57	-9%	9%	0%
O=C(Nc1nc(-c2cccs2)cs1)c1cccc(S(=O)(=O)N2CCCCC2)c1	>57	u	-3%	7.9µM*
CCOC(=O)CCS(=O)(=O)c1nc(-c2ccccc2)cc(C(F)(F)F)n1	>57	u	1%	16%
COC(=O)NC(CC(C)=O)c1cccs1 (centres undefined)	x	-15%[8 µM]	x	x

High-throughput results: PubChem, National Center for Advancing Translational Sciences (NCATS)
